# Screens as filed in PubChem BioAssay.
# Epigenetic derep: Quantitative High-Throughput Screen for Regulators of Epigenetic Control; murine LDR cells, GFP reporter derepression, 30 h; AID 1865, 2009; hit rate 0.2% among 280,000; Potency, µM (top dose mostly 53.9 µM), without a hit: at the top dose GFP activation, usual class: activators; further: % of control where 0% means no effect; nearly all actives have a fitted effect of over 60% in size
#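 GFP-positive cell count by laser-scanning cytometry (objects 20–120 um) after 30 h, 37 C compound exposure of murine LDR cells; reporter is CMV-GFP integrated at a silenced locus, inducible by HDAC or DNMT inhibitors.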
# Sfp PPTase inh: qHTS Assay for Inhibitors of Bacillus subtilis Sfp phosphopantetheinyl transferase (PPTase). hit rate 3.5% among 310,000. 4'-phosphopantetheinyl transferase ffp (Bacillus subtilis), Q9F4F7. Biochemical Sfp PPTase activity, qHTS. Potency, µM, without a hit: largest response in the series, negative = inhibition, most hits filed as inhibitors;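 further: the enzyme is Sfp with the accession as filed and its product quenches rhodamine fluorescence; 0% = enzyme reaction without inhibitor and -100% = no enzyme wells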
#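 Step 1, compound plus 15 nM Sfp-PPTase, 15 min, room temperature. Step 2, add rhodamine-CoA (5 uM) and BHQ-2-YbbR (12.5 uM). Step 3, read 525/598 nm fluorescence at 0 and 30 min.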
# RORgamma inh: qHTS for inhibitors of ROR gamma transcriptional activity. Drosophila S2 Gal4-RORgamma UAS-luciferase reporter, 20 h. hit rate 5.4% among 310,000. Nuclear receptor ROR-gamma (Mus musculus), P51450. Potency, µM (top dose mostly 53.6 µM), without a hit: at the highest dose activity change, negative = inhibition, usual class: inhibitors; further: on the % scale 0 is the no-effect control and ±100 the full control effect; nearly all actives have a fitted effect of over 60% in size
# Target sequence (P51450 whole entry, looked up, the tested form may be a part): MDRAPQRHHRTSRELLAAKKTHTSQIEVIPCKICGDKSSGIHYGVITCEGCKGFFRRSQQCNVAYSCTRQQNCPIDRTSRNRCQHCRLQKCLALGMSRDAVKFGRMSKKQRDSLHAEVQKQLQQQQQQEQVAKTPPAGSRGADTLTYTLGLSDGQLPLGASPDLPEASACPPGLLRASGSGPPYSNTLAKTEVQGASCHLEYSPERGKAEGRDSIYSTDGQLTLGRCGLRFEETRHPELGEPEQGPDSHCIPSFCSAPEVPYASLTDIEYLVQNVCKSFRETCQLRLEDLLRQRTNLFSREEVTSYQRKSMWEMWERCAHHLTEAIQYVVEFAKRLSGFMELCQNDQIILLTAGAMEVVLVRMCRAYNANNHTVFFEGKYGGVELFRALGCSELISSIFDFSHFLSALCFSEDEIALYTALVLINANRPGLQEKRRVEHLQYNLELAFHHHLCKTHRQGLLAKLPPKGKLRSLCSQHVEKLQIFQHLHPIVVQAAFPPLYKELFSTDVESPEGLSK
#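 Schneider cells (Drosophila), stable Gal4 DBD–ROR gamma + UAS-luc; 1 hr cmpd preincubation; Cu2+ induction 700 uM final; 20 hr ambient; luminescence.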
# VP16 counter: VP16 counterscreen qHTS for inhibitors of ROR gamma transcriptional activity | Drosophila S2 Gal4-VP16 UAS-luciferase, luminescence, 20 h | Potency, µM (highest dose often 53.6 µM), inactives show at the highest dose activity, negative = inhibition, hits mostly inhibitors | hit rate 3.5% among 310,000 | AID 2546, 2010;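 further: Gal4-VP16 expression switched on by copper sulfate through the metallothionein promoter; on the % scale 0 is the no-effect control and ±100 the full control effect; nearly all actives have a fitted effect of over 50% in size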
# PINK1 modulator: A Quantitative High throughput Screen to Identify Chemical Modulators of PINK1 Expression; PINK1 immunofluorescence, high-content cytometry, 24 h; Potency, µM (doses to about 76.6 µM), without a hit: top-dose activation (PINK1 increase), actives largely listed as activators; hit rate 0.2% among 410,000; AID 624263, 2012; active means well fitted activation curve with a large enough effect; inconclusive means small, poorly fitted or top-dose-only effect; cell line not stated here; further: % of control where 0% means no effect; nearly all actives have a fitted effect of over 65% in size
#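 Readout is PINK1 immunofluorescence, quantified alongside mitochondrial, cell and nuclear markers by laser-scanning microplate cytometry. Cells from a stable line were exposed to compound titrations (5 concentrations) for 24 hours, with CCCP controls.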
# ClpP mod: qHTS Assay for Activators of ClpP | ATP-dependent Clp protease proteolytic subunit (Bacillus subtilis (strain 168)), P80244 | purified B. subtilis ClpP, FRET peptide cleavage, 20 min | Potency, µM (highest dose often 57.5 µM), inactives show at the highest dose activity change, negative = active | hit rate 1.9% among 340,000 | AID 651965, 2013; active means well fitted falling curve with a large enough effect; inconclusive means small, poorly fitted or top-dose-only effect; inactive means no such curve, though single readings can be large or run the other way; further: the source files actives as falling curves though it sought activators and does not explain the sign; nearly all actives have a fitted effect of over 65% in size
# Target sequence (P80244 whole entry, looked up): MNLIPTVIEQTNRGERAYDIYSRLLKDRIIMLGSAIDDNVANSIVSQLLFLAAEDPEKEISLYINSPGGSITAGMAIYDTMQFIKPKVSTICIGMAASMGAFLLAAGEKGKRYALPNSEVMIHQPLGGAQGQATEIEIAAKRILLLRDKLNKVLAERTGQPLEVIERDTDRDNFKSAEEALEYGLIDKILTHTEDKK
#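 ClpP 10 microg/mL final, pH 8 Tris/KCl buffer with BSA, glycerol, Tween-20; compound pinned in; FRET-FV substrate; RT 20 min; Ex320/Em430; ΔFRET vs ADEP 5.8 microM, DMSO, no enzyme.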
# Active calls of the source: *; ? = inconclusive; nt = not tested or not shown; [ ] = another dose, or the depositor's remark. Compounds with a hit are over-represented: about 8.1% of the library has one in this group of screens. Unless noted, the call rests on the fitted dose curve; in most records, active means well fitted curve in the direction sought with a large enough effect; inconclusive means small, poorly fitted or top-dose-only effect, or another doubt; inactive means no such curve, though single readings can be large; an effect the other way counts as inactive or inconclusive. Potency means the concentration at half of the fitted maximal effect.
SMILES,Epigenetic derep,Sfp PPTase inh,RORgamma inh,VP16 counter,PINK1 modulator,ClpP mod
O=C(CSc1ncccc1-c1nc2ccccc2[nH]1)N1CCCCC1,10%,1%,3%[10 µM],0%,2%[38.3 µM],?
O=C(NC(=S)Nc1ccc(S(=O)(=O)N2CCCC2)cc1)C1CCC1,-2%,2%,11µM*,-2%,1%,1%
COc1ccc(-c2csc3nc(C)nc(N4CCC(C)CC4)c23)cc1OC,0%,-4%,7.1µM*,11%[10 µM],11%,1%
Cc1ccsc1/C=N/Nc1nc2ccccc2s1,7%,?,0.56µM*,0.89µM*,3%,-2%
Nc1nnc(-c2cc3ccccc3oc2=O)s1,1%,3%,24%[0.365 µM],nt,7%,25µM*
O=C(Cn1c(=O)nc(-c2ccccc2)c2cc(Cl)ccc21)NCc1ccccc1,5%,nt,nt,nt,2%,-15%
CCOC(=O)C1=C(C)OC(N)=C(C#N)C1c1cc2ccccc2nc1N1CCCCC1 (stereo unspecified),-1%,8%,1%,-4%,-1%,-15%
Fc1ccccc1/C=N/n1c(COc2ccccc2)n[nH]c1=S,nt,56µM*,6.3µM*,?,5%,-2%
Cc1nc2ccccc2nc1CN1CCOc2ccc(CN3CCc4sccc4C3)cc2C1,nt,nt,nt,nt,-1%,nt
COc1ccc(C2C(C(=O)Nc3cccnc3)=C(C)Nc3nc(SCc4ccccc4)nn32)cc1 (stereo unspecified),3%,nt,nt,nt,-1%,-1%
CCOC(=O)Cn1c(=NC(=O)c2nc3ccccc3s2)sc2cc(S(N)(=O)=O)ccc21,?,12%,-15%,?,9%,32µM*
CC(=O)c1n[nH]nc1Nc1nc(C)cc(C)n1,1%,28µM*,-36%,3%,-1%[38.3 µM],-2%
COc1cccc(C(=O)N2CCCC(c3nc(SCCN4CCOCC4)ncc3C)C2)c1 (stereo unspecified),nt,nt,nt,nt,2%,nt
O=C(CSc1ccc(-c2nc3ccccc3[nH]2)cn1)Nc1ccc(S(=O)(=O)N2CCCC2)cc1,0%,4%,10%,0%,-4%,20µM*
Cc1cc(C)c(NC(=O)CSc2ncc(S(=O)(=O)c3ccc(C(C)(C)C)cc3)c(=O)[nH]2)c(C)c1,4%,nt,nt,nt,0%,-5%
COCCNc1nc(-c2ccc(OC)cc2)c(-c2ccc(OC)cc2)s1,17%,?,11µM*,-19%,25%,-14%
CCc1ccccc1NC(=O)c1ccc2c(c1)N(Cc1cccc(Cl)c1)C(=O)c1ccccc1S2(=O)=O,3%,nt,nt,nt,0%,0%
COC(=O)CCNc1n[nH]c(=O)[nH]c1=O,-2%,22%,2%,-5%,2%,nt
COc1ccc(C)cc1N1C(=N)/C(=C2/Nc3ccccc3S2)C(c2ccccc2)C1=O (stereo unspecified),3%,-7%,2.5µM*,8.9µM*,-3%,-5%
Cc1csc2nc(CSc3ccc(Cl)cc3)cn12,2%,-6%,2%,-22%,1%,0%
CC(C)(C)c1ccc(OCCn2c(CCNC(=O)C3CCCCC3)nc3ccccc32)cc1,nt,nt,nt,nt,8%,-1%
Cc1ccc(Cl)cc1N1CCN(S(=O)(=O)c2cn(C)c(C)n2)CC1,-2%,nt,nt,nt,-5%,-1%
Cc1ccc2cccc(SCC(=O)NCC#N)c2n1,3%,1%,14%,0%,0%,28µM*
COc1ccc(-c2ccc(C(=O)Nc3ccc4c(c3)OCO4)c3occc23)c(C)c1,nt,nt,nt,nt,2%,32µM*
O=c1c2c3c(sc2n(CCN2CCOCC2)c(=O)n1Cc1ccco1)CCCCC3,4%,45µM*,27%,-16%,-1%,-4%
SMILES,Epigenetic derep,Sfp PPTase inh,RORgamma inh,VP16 counter,PINK1 modulator,ClpP mod
COc1ccc(C(=O)N2CCOc3ccc(CN4CCN(c5ccccn5)CC4)cc3C2)o1,nt,nt,nt,nt,-1%,nt
Cc1cccc(NC(=O)CN2C(=O)C3(SCC(=O)N3c3ccccc3)c3ccccc32)c1 (stereo unspecified),3%,nt,nt,nt,-5%,-5%
NCCN(Cc1ccc(Cl)c(Cl)c1)c1ccc(Br)cn1,nt,nt,nt,nt,3%,-7%
CCn1c(=N)c(C(=O)NCc2ccccc2)cc2c(=O)n3cccc(C)c3nc21,0%,nt,nt,nt,1%,4%
Clc1ccc(CSc2nccn2Cc2ccccc2)cc1,1%,9%,?,-6%,2%,-3%
O=C(NCCCn1ccnc1)c1ccccc1NS(=O)(=O)c1ccc(F)c(F)c1,5%,25%,0%,-15%,8%[38.3 µM],-6%
C=C1NN(Cc2ccccc2)C(=O)N1c1ccc(OCc2ccccc2)cc1,nt,nt,nt,nt,-1%,0%
CCn1c(SCc2ccccc2Cl)nc2nc3c(cc2c1=O)CCCC3,7%,-10%,11µM*,?,4%,0%
COc1ccc(C(=O)NNC2CC(=O)N(Cc3ccccc3)C2=O)cc1OC (stereo unspecified),0%,9%,2%,-11%,2%,320%
Cc1ccc(C)c(S(=O)(=O)Nc2ccccc2C(=O)Nc2cc(C)on2)c1,1%,7%,-36%,-9%,0%[38.3 µM],16µM*
S=C(NCc1ccccn1)Nc1ccccc1Cl,0%,?,10µM*,?,0%,-7%
COc1cc(NC(=O)Cn2ncc3c([nH]c4ccc(C)cc43)c2=O)cc(OC)c1OC,-1%,nt,nt,nt,4%,-6%
COC(=O)c1[nH]c2ccc(Cl)cc2c1NC(=O)CCN1CCN(C2CCCCC2)CC1,-1%,1%,2%,0%,-4%,-25%
COc1cc2c(cc1NC(=O)CSc1ccccn1)oc1ccccc12,0%,45µM*,18%,5%,5%,-14%
COc1cc(OC)cc(C(=O)Oc2c(CN3CCOCC3)cc(Cl)c3cccnc23)c1,?,-9%,4.5µM*,3.2µM*,0%,nt
O=C(CS(=O)CC(=O)Nc1ccc(Cl)cc1)NCC1OCCc2ccccc21 (stereo unspecified),8%,7%,-24%,2%,1%,11µM*
CCCC(=O)Nc1sc2c(c1C#N)CCCC2,-1%,13%,?,?,4%,0%
COc1ccc(N2CCN(CCCNC(=O)CCCn3c(=O)[nH]c4ccsc4c3=O)CC2)cc1,-1%,0%,7%,-3%,-2%,-7%
CNc1ccc(C=C2c3ccccc3-c3ccccc32)cc1,nt,nt,nt,nt,9%,1%
O=C(CSc1ccccc1)NCc1ccc2c(c1)CCN2C(=O)c1ccc(Cl)cc1,2%,nt,nt,nt,0%,-2%
Cc1onc(-c2c(Cl)cccc2Cl)c1C(=O)NC(=S)N1CCOCC1,?,-11%,0.16µM*,0.71µM*,1%,1%
